Source: PubChem BioAssay AID686978 (National Center for Advancing Translational Sciences (NCATS), 2013)
About 64,000 (15%) of roughly 420,000 compounds were called active. Not shown: some 27% with an inconclusive outcome. A selection follows. A number with no mark means an inactive call. The call rests on the fitted dose curve; in most records, active means well fitted inhibition curve with a large enough effect; inconclusive means small, poorly fitted or top-dose-only effect; inactive means flat fitted curve, though single readings scatter.

Assay: qHTS for Inhibitors of human tyrosyl-DNA phosphodiesterase 1 (TDP1): qHTS in cells in absence of CPT; further: nearly all actives have a fitted effect of over 55% in size
Settings: DT40 Tdp1-/- hTDP1 cells, no CPT, ATP luminescence, 48 h; activity change, negative = growth inhibition: at 46.2 µM (top of the series)
Summary of the method: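 Growth kinetics read by CellTiter-Glo luminescence after ≥48 hr at 37 °C. Cells: DT40 Tdp1-/- stably carrying human TDP1, 400 per well, compound exposure in the absence of CPT (DMSO vehicle).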
On the % scale 0 is the no-effect control and ±100 the full control effect; potency means the concentration at half of the fitted maximal effect.

Structure (SMILES)	activity change, negative = growth inhibition	Potency
O=C(CCSCc1ccccc1F)N1CCN(c2ccc(Cl)cc2)CC1	–	18.4 µM (active)
c1ccc(C2=Nc3cccc4cccc(c34)N2)cc1	–	11.6 µM (active)
CCCCN1C(=O)C(CC(=O)NCc2cccs2)CC(C(=O)N2CCCCCC2)=C1C (stereo not drawn)	-19.8%	–
O=C(Nc1cccc(Cl)c1)Nc1ccccc1NS(=O)(=O)c1cccs1	-27.6%	–
O=C(CC1CCCCC1)NCc1ccccc1	-9.17%	–
CC1CC(C)(C)CC2(C1)NC(=O)N(CC(=O)Nc1nccs1)C2=O (stereo not drawn)	3.31%	–
CNC(=O)COc1ccc(S(=O)(=O)Nc2ccccc2)cc1	-7.11%	–
COc1ccc(S(=O)(=O)Nc2cccnc2)c(Cl)c1Cl	-22.8%	–
C=CCN(c1ccc(C(=O)Nc2cc(C)cc(C)c2)cc1)S(C)(=O)=O	-24.1%	–
CCOC(=O)c1c(C(C#N)C#N)cc(C)nc1C	6.14%	–
CN1CCN(CCNC(=O)Nc2ccccc2[N+](=O)[O-])CC1	1.69%	–
CC(C)(C)c1ccc(C(=O)N2CCC(C(=O)N3CCCCC3)CC2)cc1	-24.3%	–
CC(C)(C)NC(=O)C(c1ccncc1)N(C(=O)CNC(=O)c1ccco1)c1ccc2c(c1)OCO2 (stereo not drawn)	1.09%	–
Cc1ccc(C2Nc3ccccc3C(=O)N2CCN2CCNC2=O)cc1 (stereo not drawn)	-10.8%	–
Cc1ccc(C(=O)Nc2ccc(OCc3cc(=O)n4c5c(sc4n3)CCCC5)cc2)cc1	-9.99%	–
Cc1ccc(CN2CC(C(=O)NNC(=O)Cn3ccc(C(F)(F)F)n3)CC2=O)cc1 (stereo not drawn)	8.84%	–
CCC(c1nnnn1C1CCCC1)N1CCN(C(=O)c2ccco2)CC1 (stereo not drawn)	1.8%	–
COc1cc(/C=C2/C(=O)ON=C2C)ccc1OCc1cccc(F)c1	–	16.4 µM (active)
COc1cccc(-c2nc3n(n2)C(c2ccccc2Cl)C(C(N)=O)=C(C)N3)c1 (stereo not drawn)	-28.2%	–
Cc1ccc(-n2c(SCC(=O)c3ccccc3)nc3c([nH]c4ccccc43)c2=O)cc1	–	3.66 µM (active)
CC(C)Cn1cnc2c1c(=O)n(CC(=O)NN)c(=O)n2Cc1ccccc1	0.54%	–
Oc1c(C=Nc2cccc3nsnc23)ccc2ccccc12	-28.4%	–
CC/C=C/C(=O)N1CC2(CC(c3cccc(NC(=O)CC)c3)=NO2)C[C@H]1C(N)=O (stereo partly drawn)	-14.1%	–
NC(=O)C[C@@H]1NC(=O)CNC(=O)c2cc([N+](=O)[O-])cc(I)c2NCCC(C(N)=O)NC1=O (stereo partly drawn)	18.2%	–
CCCn1c(=N)n(CC(=O)c2ccc(Cl)c(Cl)c2)c2ccccc21	–	11.6 µM (active)
O=C(NC1=NCCS1)c1ccc(Cl)s1	3.11%	–
CCC1=C(OC(=O)N(CC)CC)N2C(=O)OC(=NCC3CC3)[C@]2(C)[C@H]2C1=CC[C@H]1C(=O)N(CC(=O)OC)C(=O)[C@H]12	-5.13%	–
COc1cc(OC)cc(-c2nc3nc(C)c(CCC(=O)Nc4ccccc4)c(C)n3n2)c1	–	29.1 µM (active)
